The text below walks through data of PubChem BioAssay (NCATS).

Each structure is given as a SMILES string. Inconclusive results are not listed. Entries that show only a call come without a potency. Activity calls are given as the source filed them. Calls follow the shape of the full dose curve.
Potency is read from the fitted curve at half-maximal effect.

The target in the test is Nucleoprotein (Lymphocytic choriomeningitis virus (strain Armstrong)) (UniProt P09992). The test can be described thus: qHTS for Inhibitors of the Functional Ribonucleoprotein Complex (vRNP) of Lymphocytic Choriomeningitis Arenaviruses (LCMV): LCMV Primary Screen - GLuc reporter signal (AID 1347086). Also: nearly all actives have a fitted effect of over 70% in size. The following applies: LCMV minigenome vRNP cell assay, Gaussia luciferase reporter; series mostly up to 57.5 µM. (Quantitative high-throughput screening tests each substance at several concentrations.)
Sequence of Nucleoprotein (Lymphocytic choriomeningitis virus (strain Armstrong)) (P09992 whole entry, looked up): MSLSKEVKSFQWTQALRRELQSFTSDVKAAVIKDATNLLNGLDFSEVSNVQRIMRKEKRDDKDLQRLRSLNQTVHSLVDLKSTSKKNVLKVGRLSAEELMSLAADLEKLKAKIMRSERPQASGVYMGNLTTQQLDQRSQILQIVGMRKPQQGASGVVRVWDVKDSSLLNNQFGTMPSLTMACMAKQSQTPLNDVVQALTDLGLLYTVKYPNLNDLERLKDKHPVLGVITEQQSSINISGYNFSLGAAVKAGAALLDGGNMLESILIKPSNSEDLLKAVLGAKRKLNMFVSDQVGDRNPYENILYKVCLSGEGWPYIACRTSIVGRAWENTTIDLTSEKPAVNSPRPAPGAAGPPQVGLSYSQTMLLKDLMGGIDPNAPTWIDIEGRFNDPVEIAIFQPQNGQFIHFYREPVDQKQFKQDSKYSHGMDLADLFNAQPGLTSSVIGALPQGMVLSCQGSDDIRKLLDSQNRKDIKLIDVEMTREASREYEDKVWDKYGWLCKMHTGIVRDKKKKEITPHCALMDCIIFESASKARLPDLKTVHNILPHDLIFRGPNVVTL
Consider `Oc1ccc2c(c1)OCC1(O)Cc3cc(O)c(O)cc3C21` (stereo not given), for which the Potency entry is “inactive”.

For `C=C1C[C@H](OC(=O)C(C)(O)CCl)C2C(=C)C(=O)O[C@@H]2C2C1C[C@H](O)[C@]2(O)CCl` (stereo not given in full), the Potency entry was “inactive”. The same measure for `O=C1NC(=O)C(=Cc2ccc3nccnc3c2)S1`: “inactive”. Next, `COC1=C2C[C@@H](C)C[C@H](OC)[C@@H](O)[C@@H](C)C=C(C)[C@H](OC(N)=O)[C@@H](OC)C=CC=C(C)C(=O)NC(=CC1=O)C2=O`: 15.3 µM (active); `COc1cc2c(cc1OC)[C@@H]1Cc3ccc(OC)c(OC)c3CN1CC2`: “inactive”; `COc1cc(O)c2c(=O)c(-c3ccc(O[C@@H]4O[C@H](CO)[C@@H](O)[C@H](O)[C@H]4O)cc3)coc2c1`: “inactive”.

With `Nc1nc(F)nc2c1ncn2[C@@H]1O[C@H](COP(=O)(O)O)[C@@H](O)[C@H]1O`, the Potency result is “inactive”. Take `C=C1CCC2C(C)(C)[C@H](O)CC[C@@]2(C)[C@@H]1COc1cc(=O)oc2ccccc12` (stereo not given in full): the Potency result is “inactive”. For `Clc1cc(Cl)cc(CNc2ncncc2-c2ccc3c(c2)OCO3)c1`, the Potency result is “inactive”.

For the compound `CC/C=C\[C@H](O)[C@H](O)C1=C(C)C(=O)[C@]2(O1)C(=O)N[C@@](OC)(C(=O)c1ccccc1)C2O` (stereo not given in full), the Potency result is “inactive”. Consider `C[C@]12CC[C@H]3C(=CCc4cc(O)ccc43)[C@@H]1CCC2=O`, for which the Potency result was “inactive”. Take `O=C(c1ccc(C=Cc2n[nH]c3ccccc23)cc1)N1CCNCC1`: the Potency result was “inactive”.

On to `Cc1nccc2c1[nH]c1ccc(Br)cc12`, for which the Potency entry was “inactive”. Next, `COc1cc2c(cc1OC)C(C)N(Cc1ccc3c(c1)OCO3)CC2` (stereo not given): “inactive”; `O=C1NC(=O)C(=Cc2ccc(-c3ccc(F)cc3O)o2)S1`: “inactive”.
